# From PubChem BioAssay AID2013 (Sanford-Burnham Center for Chemical Genomics, 2009)
# Out of some 290,000 compounds screened, about 370 (0.13%) were called active. The sample as a whole holds a higher share of actives than the screen did. Measured potencies and affinities stand elsewhere. Values without a mark were called inactive.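 How the source made its calls: active means spots per cell inhibited over 60%, with over 100 cells counted and total cytoplasm intensity under 500,000; inconclusive means wells with under 100 cells, flagged as likely toxic; inactive means the rest.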
# Target: G-protein coupled receptor 55 (Homo sapiens) (UniProt Q9Y2T6)
# Sequence (Q9Y2T6 whole entry, looked up): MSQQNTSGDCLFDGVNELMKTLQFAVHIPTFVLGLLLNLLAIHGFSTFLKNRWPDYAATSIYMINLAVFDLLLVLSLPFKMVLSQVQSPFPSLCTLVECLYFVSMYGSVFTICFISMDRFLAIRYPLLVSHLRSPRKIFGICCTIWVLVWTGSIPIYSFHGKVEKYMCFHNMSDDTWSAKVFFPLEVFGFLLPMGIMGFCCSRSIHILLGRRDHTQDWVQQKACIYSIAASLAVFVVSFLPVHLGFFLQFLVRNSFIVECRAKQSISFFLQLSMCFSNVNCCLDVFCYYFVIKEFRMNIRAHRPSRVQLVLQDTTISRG
# Experiment: inhibition of LPI-stimulated GPR55 beta-arrestin translocation – imaging, U2OS, beta-arrestin-GFP, LPI agonist, primary screen (AID 2013);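 further: U2OS cells stably carrying GPR55 and arrestin-GFP stimulated by 5 µM LPI near EC80; imaged beta-arrestin-GFP aggregate spots per cell after agonist stimulation; plate controls were LPI-stimulated DMSO wells for no effect and DMSO wells without LPI for full effect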
# Settings: LPI antagonism, at 10 µM, stronger effect = higher value
row,Compound,inhibition
1,Nc1c2c(nn1-c1ccc(F)cc1)CSC2,-2.1%
2,CCN(CC1COc2ccccc2O1)C(=S)NCCCN(C)C (stereo not given),5.9%
3,Cc1nc(N2CCN(C(=O)c3ccco3)CC2)c2c3c(sc2n1)CCC3,46.7%
4,O=C(c1cc(C2CC2)nc2ccc(Br)cc12)N1N=C(C(F)F)CC1(O)C(F)F (stereo not given),9.1%
5,COc1ccc(S(=O)(=O)N2CCCOC2CNC(=O)C(=O)NCc2ccccc2F)cc1C (stereo not given),22%
6,O=C(c1ccccc1)N1N=C(c2ccccc2)CC1c1ccccc1[N+](=O)[O-] (stereo not given),4%
7,CC(C)(C)OC(=O)[C@H](Cc1ccccc1)NC(=O)c1nc[nH]c1C(=O)N1CCN(C(=O)OC(C)(C)C)CC1,4.7%
8,Cc1nc(-c2ccc([N+](=O)[O-])cc2)sc1C(=O)O,6.9%
9,CCN1CC2=C(OC(N)=C(C#N)C2c2ccccc2)/C(=C\c2ccccc2)C1 (stereo not given),3.6%
10,O=C(NCCCn1ccnc1)c1cc(C2CC2)on1,-6.4%
11,COc1cccc(NC(=O)COC(=O)CC(NC(N)=O)c2ccc(Cl)cc2)c1 (stereo not given),-13.8%
12,Cc1cc(C2(c3ccc(O)c(C)c3)OC(=O)c3ccccc32)ccc1O,83.2% (active)
13,Cc1ccc(-c2noc(CCC(=O)N(C)c3ccccc3C)n2)cc1,-2.6%
14,CCOC(=O)C1=NN(N=O)C2(CC(=O)N(c3cc(C)cc(C)c3)C2=O)C1 (stereo not given),8.8%
15,N=C1S/C(=C\c2ccccc2F)C(=O)N1c1ccc(F)cc1,7.1%
16,CCOC(=O)CSc1nnc(Cn2nnc(-c3ccccc3)n2)n1CC,16%
17,COC(=O)C1=C(C)N(Cc2ccccc2)C(=O)N[C@H]1c1ccccc1,58%
18,CN(C)c1ccc(C2(c3ccc(N(C)C)cc3)OC(=O)c3cc(N)ccc32)cc1,6.1%
19,COc1ccc(NC(C)=O)cc1NC(=O)CN1CCN(C2c3ccccc3-c3ccccc32)CC1,100% (active)
20,COCCNC(=O)c1cc2c(s1)-c1ccc(Cl)cc1SC2,-8.6%
21,CC1=NOC(=O)/C1=C/c1ccc(-c2ccc(Cl)cc2)o1,7.3%
22,O=C(O)CNS(=O)(=O)c1ccc(-c2ccccc2)cc1,75.2% (active)
23,COc1ccc2c(c1)[nH]c1c(N3CCSCC3)ncnc12,-7.3%
24,CCOC(=O)c1c(C)oc2ccc(O)cc12,3.1%
25,COc1ccc(/C=C(\C#N)C(=O)NC(C)c2ccccc2)cc1O (stereo not given),4.5%

row,Compound,inhibition
1,CCN(C(=O)CSc1nnc(Nc2ccccc2C)s1)C1CCS(=O)(=O)C1 (stereo not given),12.3%
2,Cc1c(C(=O)NCc2ccc3c(c2)OCO3)sc2nc(-c3ccc(F)cc3)cn12,11.5%
3,C=CCN(c1ccccc1)S(=O)(=O)c1c(C)[nH]c(=O)[nH]c1=O,0.3%
4,CCN(C(=O)CSc1nc(-c2ccccc2)c(-c2ccccc2)[nH]1)C1CCS(=O)(=O)C1 (stereo not given),15.5%
5,CCOC(=O)c1cc(C#N)c(SC)nc1-c1ccccc1,18%
6,Cc1ccc(N2C(=O)CC(N(CCc3ccccc3)C(=S)Nc3ccc(N(C)C)cc3)C2=O)cc1 (stereo not given),0.8%
7,Nc1c(O)ccc2c1C(=O)c1ccccc1C2=O,-0.3%
8,C=CC(=O)NCCCc1cc(C(C)(C)C)c(O)c(C(C)(C)C)c1,8.3%
9,C=CCn1c(SCC(=O)NC(=O)c2cccn2C)nc2ccccc2c1=O,4.4%
10,Cc1ccc(NC(=O)Nc2cc(Cl)ccc2C2COC(=O)C2=N)cc1 (stereo not given),7.5%
11,CCc1ccccc1S(=O)(=O)Cc1ccc(C(=O)N2CCN(c3ccccn3)CC2)o1,-4.8%
12,CN(C)c1ccc(/C=N/n2c(COc3ccccc3)n[nH]c2=S)cc1,1.6%
13,COC(=O)c1cc(NC(=O)Cc2ccc(OC)c(OC)c2)cc(C(=O)OC)c1,11%
14,Cn1c(=O)c(C(=O)NCCc2ccccc2)c(O)c2ccccc21,11.2%
15,COC(=O)c1cnc(SCC(=O)c2ccccc2)n1C,2%
16,NS(=O)(=O)c1ccc(NNC(=O)c2ccccc2C(=O)O)cc1,6.3%
17,CCOC(=O)c1cc(C#N)c(Oc2ccccc2OC)nc1-c1ccccc1,18.2%
18,CCCCC(O)(CCCC)C(=O)NN(C(=O)c1cccnc1Cl)c1ccccc1,6.1%
19,Cc1ccc(OC(=O)c2ccc(N3CCOCC3)c([N+](=O)[O-])c2)cc1,2.8%
20,N=c1c2c(-c3ccccc3)c(-c3ccccc3)n(Cc3ccco3)c2ncn1Cc1ccccc1,70.9% (active)
21,S=c1[nH]nc(CCc2ccc(Cl)cc2)o1,9.7%
22,Cc1ccccc1C(=O)NC(=S)NCc1ccccc1,2.5%
23,Cc1sc2nc(CSc3nc4ccccc4c(=O)n3CCCN3CCOCC3)[nH]c(=O)c2c1C,89.7% (active)
24,CCC(=O)N1c2ccc(S(=O)(=O)NCCc3ccc(OC)c(OC)c3)cc2CC1C (stereo not given),-31.8%
25,COc1c(F)c(F)c(C(=O)Nc2ccc(NC(=O)c3ccco3)cc2)c(F)c1F,9.4%

row,Compound,inhibition
1,COc1cc(NC(=O)CN2CCCCC2)c(C)cc1[N+](=O)[O-],10.9%
2,COc1ccc(NC(=O)CN2CCN(C3c4ccccc4-c4ccccc43)CC2)cc1,9.6%
3,CCCNC(=O)c1nnsc1Sc1ccc(Cl)cc1,-10.7%
4,Cc1sc(NC(=O)c2cc(-c3ccccc3)nc3ccccc23)c(C(N)=O)c1C,-0.9%
5,CCN1CCCC1CN(Cc1cc2ccc(C)cc2[nH]c1=O)C(=S)Nc1ccc(F)cc1 (stereo not given),23.5%
6,O=C1CC(C(=O)O)(c2ccccc2)c2cccc(F)c21 (stereo not given),-1.7%
7,O=C(CCCn1c(=S)[nH]c2cc3c(cc2c1=O)OCO3)N1CCN(c2ccccn2)CC1,10.5%
8,O=C(NCCCN1CCN(c2ccc(F)cc2)CC1)NC12CC3CC(CC(C3)C1)C2,-1.6%
9,O=C(Oc1ccc(N2C(=O)C3C4CCC(C4)C3C2=O)cc1)c1ccco1 (stereo not given),15.6%
10,COc1ccc(C(=O)N2N=C(c3cccs3)CC2c2ccccc2O)cc1 (stereo not given),54.1%
11,COc1ccc(C2CC(c3ccc(F)cc3)=NN2c2ccccc2)cc1OC (stereo not given),1.5%
12,O=C(Nc1nc(-c2ccc(F)c(F)c2)cs1)c1ccc(OCC2CCCO2)cc1 (stereo not given),-5.3%
13,Nc1nc(C23CC4CC(CC(C4)C2)C3)cs1,24.8%
14,O=S1(=O)Cc2cc3ccccc3cc2C1,16.4%
15,O=S(=O)(c1ccccc1)N1CCCc2ccccc21,0.9%
16,O=C(COc1ccc([N+](=O)[O-])cc1)Nc1ccccc1N1CCCC1,7.8%
17,Cc1cc2c(cc1S(=O)(=O)Nc1ccc(F)cc1)n(C)c(=O)c(=O)n2C,9.6%
18,COC(=O)c1c(NC(NC(=O)CC(C)C)C(Cl)(Cl)Cl)sc2c1CCC2 (stereo not given),60%
19,Cc1ccc2c(c1)C1(C(=O)N2C)N2CC3(C)CN1CC(C)(C2)C3=O (stereo not given),-15.5%
20,COc1ccc(N2CCN(CC(=O)NCc3ccc(Cl)cc3)CC2)cc1,-5.1%
21,COc1ccc(-c2csc(N(CC3CCCO3)C(=O)c3ccccc3)n2)cc1 (stereo not given),0.7%
22,O=C(N/N=C/c1ccc(Cl)c([N+](=O)[O-])c1)c1cc(-c2ccc3c4c(cccc24)CC3)n[nH]1,76.6% (active)
23,NS(=O)(=O)c1ccc(CCNC(=O)CSc2nc3ccsc3c(=O)n2CCCCCC(=O)O)cc1,14.8%
24,CN1/C(=C\C(=O)CSc2cccc[n+]2[O-])C(C)(C)c2ccccc21,0.8%
25,COc1ccccc1NS(=O)(=O)c1cccc(NC(=S)NCCN2CCOCC2)c1,0.8%

row,Compound,inhibition
1,O=C(N1CCCC1)C(F)(F)Oc1ccc(F)cc1,10.6%
2,Cc1ccc(CN2CCN(/N=C/C(Br)=C\c3ccccc3)CC2)cc1,-12%
3,CCN=C1S/C(=C\c2cn(C(C)=O)nc2-c2ccccc2)C(=O)N1CC,-15.2%
4,COc1ccc(C(=O)OCC(=O)NC2CCCC2)c(OC)c1OC,3.7%
5,CCc1nnc(NS(=O)(=O)c2ccc(NC(=S)NC(=O)/C=C/c3ccc(OC)cc3)cc2)s1,10.6%
6,Cc1cc(CSc2ccccc2)ccc1NC(=O)COc1ccccc1C,5.6%
7,COc1ccc(C(=O)NC(Oc2ccccc2)C(Cl)(Cl)Cl)cc1 (stereo not given),-6.6%
8,Cc1c(N=Cc2c(O)n(C)c(=O)c3ccccc23)c(=O)n(-c2ccccc2)n1C,1.5%
9,Cc1cc(C)c(NC(=O)c2ccccc2C(=O)c2ccccc2)c(C)c1,10.3%
10,CC(Nc1c([N+](=O)[O-])c(=O)oc2ccccc12)c1ccccc1 (stereo not given),10.5%
11,Fc1ccc(-c2csc(N3CCOCC3)n2)cc1,-10.5%
12,Cc1c(NC(=O)CN2C(=O)NC(CCc3ccccc3)C2=O)c(=O)n(-c2ccccc2)n1C (stereo not given),13.9%
13,Cc1cc(N)n2nc(C)c(-c3ccccc3)c2n1,-2.4%
14,Cc1ccc(C)c(NC(=O)c2ccccc2C(=O)c2ccccc2)c1,79.4% (active)
15,O=C(/C=C/c1ccc(S(=O)(=O)N2CCOCC2)cc1)N1CCN(c2ccccc2)CC1,-10.2%
16,COc1ccc(C2Nc3cc(OC)ccc3-n3cccc32)cc1 (stereo not given),8.6%
17,O=C(O)c1cc(Nc2cc(Cl)c3nonc3c2[N+](=O)[O-])ccc1O,-3.1%
18,CCOC(=O)c1c(NC(=O)c2ccc(Cl)s2)sc(C)c1C,1.6%
19,O=C(COC(=O)c1cc(S(=O)(=O)N2CCc3ccccc3C2)ccc1Cl)NCc1ccco1,7.3%
20,C/C(=N/NC(=O)CNC(=O)c1cccnc1)c1cccc([N+](=O)[O-])c1,-4.3%
21,N=c1c2c(ncn1Cc1ccco1)Oc1ccc3ccccc3c1C2c1ccccc1 (stereo not given),17.8%
22,CCCCn1c(-c2nn(C)cc2Cl)n[nH]c1=S,2.5%
23,COc1ccc(C2c3ccc(O)cc3Oc3ncn(Cc4ccco4)c(=N)c32)cc1OC (stereo not given),33%
24,N#C/C(=C\c1ccc(N2CCOCC2)o1)C(=O)Nc1ccc(O)cc1,-2.9%
25,CC1CC(N(C(=O)c2ccco2)c2ccccc2)c2ccccc2N1 (stereo not given),10.3%
